Experimental data published in PubChem BioAssay (Tox21).
“And” between values parts separate entries of the source, which are not always exact repeats. Identical values can stand only once. Results filed as inconclusive are left out. The source made the active and inactive calls. Unless noted, calls come from the whole dose curve; as a rule, active = well fitted curve in the direction sought with a large enough effect in the repeat runs; inconclusive = weak or mixed curves; inactive = no such curve, though single readings can be large; an effect the other way counts as inactive or inconclusive.

Columns and labels:
[1] = biological target: Luciferin 4-monooxygenase (Photinus pyralis) (UniProt P08659); experiment: qHTS assay to identify small molecule inhibitors of firefly luciferase (AID 1224835); note: nearly all actives have a fitted effect of over 25% in size; note: potency is the fitted concentration of half-maximal effect
Procedure, shortened: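 Biochemical qHTS: compounds run as interplate titrations against purified firefly enzyme, with D-luciferin and ATP each at its KM concentration. Light output recorded by CCD imaging.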

[2] = qHTS assay to identify small molecule agonists of the constitutive androstane receptor (CAR) signaling pathway - cell viability counter screen (AID 1224836); note: nearly all actives have a fitted effect of over 45% in size; note: potency is the fitted concentration of half-maximal effect
Procedure, shortened: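 Double-stable HepG2 hepatoma cells (hCAR plus CYP2B6-2.2kb) are treated for 23 h at 37 C with test compounds in 15-point concentration series. PK11195 at 0.75 uM final is co-added. Cell viability is quantified by CellTiter-Fluor.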

[3] = qHTS assay to identify small molecule antagonists of the constitutive androstane receptor (CAR) signaling pathway - cell viability counter screen (AID 1224837); note: nearly all actives have a fitted effect of over 45% in size; note: potency is the fitted concentration of half-maximal effect
Procedure, shortened: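 Cytotoxicity counter-screen: CellTiter-Fluor fluorescence after 23 h compound exposure (15-point qHTS) in double-stable HepG2-CYP2B6-hCAR cells, with 50 nM CITCO added.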

[4] = biological target: Nuclear receptor subfamily 1 group I member 3 (Homo sapiens) (UniProt Q14994); experiment: qHTS assay to identify small molecule antagonists of the constitutive androstane receptor (CAR) signaling pathway (AID 1224838);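 note: HepG2 cells stably expressing hCAR with CYP2B6 luciferase reporter stimulated by CITCO; nearly all actives have a fitted effect of over 40% in size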; note: potency is the fitted concentration of half-maximal effect
Procedure, shortened: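 Antagonism measured as luciferase signal (ONE-Glo, 30 min, room temperature) in CAR-stimulated cells: HepG2-CYP2B6-hCAR double-stable line exposed 24 hr at 37 C to compound in a 15-point series plus 50 nM CITCO.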

[5] = biological target: Nuclear receptor subfamily 1 group I member 3 (Homo sapiens) (UniProt Q14994); experiment: qHTS assay to identify small molecule agonists of the constitutive androstane receptor (CAR) signaling pathway (AID 1224839); note: nearly all actives have a fitted effect of over 15% in size; note: potency is the fitted concentration of half-maximal effect;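 for activation: HepG2 cells stably carrying human CAR and a CYP2B6 luciferase reporter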
Procedure, shortened: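 Readout: firefly luciferase luminescence via ONE-Glo. System: HepG2 double-stable for hCAR and CYP2B6-2.2kb. Conditions: 15-point compound titration, PK11195 at 0.75 uM final, 24 h incubation.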

[6] = qHTS assay to identify small molecule antagonists of the estrogen related receptor signaling pathway with the pleiotropic PPARgamma coactivator (PGC) from Tox21 10K library - cell viability counter screen (AID 1224840; active = well fitted cell-killing curve with a large enough effect in the repeat runs, not every such curve was filed as active; note: nearly all actives have a fitted effect of over 40% in size; note: potency is the fitted concentration of half-maximal effect)
Procedure, shortened: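 Counter-screen for cytotoxicity: after 17.5 h compound exposure at 37 C, CellTiter-Fluor reagent added to PGC/ERR cells for 30 min and fluorescence read. Cells were seeded at 2,000 per well 6 h before dosing.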

[7] = qHTS assay to identify small molecule antagonists of the estrogen related receptor signaling pathway with the pleiotropic PPARgamma coactivator (PGC) from Tox21 10K library (AID 1224841; call rule not given here; note: actives are mostly falling curves and most rising ones were filed inactive; nearly all actives have a fitted effect of over 50% in size; note: potency is the fitted concentration of half-maximal effect)
Procedure, shortened: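 Luminescence (One-Glo, 30 min at room temperature) after 18 h compound treatment at 37 C of PGC/ERR reporter cells plated at 2,000 cells/well and settled 6 h beforehand.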

[8] = qHTS assay to identify small molecule agonists of the estrogen related receptor signaling pathway with the pleiotropic PPARgamma coactivator (PGC) from Tox21 10K library (AID 1224842); note: nearly all actives have a fitted effect of over 15% in size
Procedure, shortened: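 PGC/ERR reporter cell line, 2,000 cells per well, incubated 6 h at 37 C before 23 nL compound in DMSO was added. After 18 h at 37 C, One-Glo luminescence read following 30 min at room temperature.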

[9] = qHTS assay to identify small molecule agonists of the hypoxia (HIF-1) signaling pathway - cell viability counter screen (AID 1224844; calls by dose curve; note: nearly all actives have a fitted effect of over 50% in size; note: potency is the fitted concentration of half-maximal effect)
Procedure, shortened: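 Cytotoxicity measured by CellTiter-Glo ATP luminescence in the wells also read for beta-lactamase signal. Cells were HRE-bla ME-180 (2,000/well, 0.5% dialyzed FBS), exposed to compounds for 17 h at 37C.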

[10] = qHTS assay to identify small molecule agonists of H2AX (AID 1224845; active = well fitted activation curve with a large enough effect in the signal ratio in the repeat runs, not every such curve was filed as active; the % refers to the signal ratio; note: potency is the fitted concentration of half-maximal effect)
Procedure, shortened: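 Wild-type CHO-K1 cells, plated overnight, exposed 3hr at 37C to 15 concentrations (0.76% DMSO final). Lysed, then HTRF anti-pH2AX (S139) cryptate and anti-H2AX-d2 antibodies, 24 hr room temperature; 665/620 nm emission read.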

[11] = qHTS assay to identify small molecule agonists of H2AX - cell viability counter screen (AID 1224847; calls by dose curve; note: nearly all actives have a fitted effect of over 30% in size; note: potency is the fitted concentration of half-maximal effect)
Procedure, shortened: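 For this counter screen, overnight-attached CHO-K1 cells received test compounds (15 concentrations, 0.76% DMSO final); 3 hr later at 37C, CellTiter-Glo reagent was added and luminescence recorded after 30 min at room temperature.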

[12] = qHTS assay to identify small molecule agonists of the estrogen related receptor (ERR) signaling pathway from Tox21 library (AID 1224849; calls by dose curve; note: nearly all actives have a fitted effect of over 15% in size); settings: ERR reporter cell line, ONE-Glo luciferase, 18 h; at 92.4 µM (top of the series) unless noted
Procedure, shortened: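 Luminescent agonist read-out (One-Glo, 30-minute room-temperature incubation) following 18-hour compound treatment at 37 C of the ERR cell line, which had been plated 6 hours before dosing.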

[13] = qHTS RealTime-Glo MT Cell Viability Assay in HepG2 cells - 24 hour (AID 1224867); note: nearly all actives have a fitted effect of over 50% in size; note: potency is the fitted concentration of half-maximal effect
Procedure, shortened: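 HepG2 cells (600/well) were dispensed with RealTime-Glo reagents, incubated 5 h at 37 °C, then treated with compounds in DMSO for up to 40 h. Nonlytic NanoLuc luminescence reflecting viable cells was read at each stated time point.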

[14] = qHTS RealTime-Glo MT Cell Viability Assay in HEK293 cells - 32 hour (AID 1224868); note: nearly all actives have a fitted effect of over 50% in size; note: potency is the fitted concentration of half-maximal effect
Procedure, shortened: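 HEK293 cells seeded with NanoLuc/prosubstrate reagent, rested 5 h at 37 C, then dosed and kept at 37 C up to 40 h. Nonlytic real-time luminescence from viable cells read at 0, 8, 16, 24, 32 and 40 h.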

[15] = qHTS RealTime-Glo MT Cell Viability Assay in HepG2 cells - 40 hour (AID 1224870); note: nearly all actives have a fitted effect of over 50% in size; note: potency is the fitted concentration of half-maximal effect
Procedure, shortened: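 HepG2 cells (600/well) mixed with RealTime-Glo MT reagent, settled 5 h at 37 C/5% CO2 before compound addition. Nonlytic NanoLuc luminescence from viable-cell prosubstrate reduction read repeatedly during 40 h treatment at 37 C.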

[16] = A CellTox Green Cytotoxicity Assay to monitor cytotoxicity in HEK293 cells - 40 hour (AID 1224871); note: nearly all actives have a fitted effect of over 45% in size; note: potency is the fitted concentration of half-maximal effect
Procedure, shortened: (§1)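 Fluorescence from a DNA-binding dye excluded by viable cells was measured repeatedly in the same HEK293 wells (600 cells/well) during continuous compound exposure at 37 C. Each assay gives one read point: 0, 8, 16, 24, 32 or 40 h.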

[17] = biological target: Thyrotropin receptor (Homo sapiens) (UniProt P16473); experiment: qHTS assay to identify small molecule agonists of the thyroid stimulating hormone receptor (TSHR) signaling pathway (AID 1224843; calls by dose curve; note: nearly all actives have a fitted effect of over 45% in size; note: potency is the fitted concentration of half-maximal effect)
Procedure, shortened: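 Agonist-mode screen: TSHR HEK293 cells received test chemicals for half an hour at room temperature, then HTRF cAMP detection reagents for one hour prior to fluorescence measurement. Each chemical ran as a 15-concentration series, triplicated.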

[18] = qHTS assay to identify small molecule agonists of the hypoxia (HIF-1) signaling pathway (AID 1224846; active = well fitted activation curve with a large enough effect in the signal ratio in the repeat runs, not every such curve was filed as active; the % refers to the signal ratio)
Procedure, shortened: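 Compounds added to ME-180 cells carrying hypoxia-response-element beta-lactamase reporter (0.5% dialyzed FBS, 5 h preplating), 17 h at 37C; agonist activity detected by CCF4-AM B/G FRET read-out.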

[19] = qHTS assay to identify small molecule antagonists of the estrogen related receptor (ERR) signaling pathway from Tox21 library (AID 1224848); note: nearly all actives have a fitted effect of over 50% in size; note: potency is the fitted concentration of half-maximal effect
Procedure, shortened: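 Quantitative high-throughput format: ERR reporter cells (2,000/well) pre-incubated 6 h, treated 18 h at 37 C with compounds in DMSO alongside positive and negative controls, then read by ONE-Glo luminescence.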

[20] = A CellTox Green Cytotoxicity Assay to monitor cytotoxicity in HEK293 cells - 0 hour (AID 1224869); note: nearly all actives have a fitted effect of over 50% in size; note: potency is the fitted concentration of half-maximal effect
Procedure, shortened: as §1
% is set by controls: 0 for no effect and ±100 for the full control effect.

Chain of Luciferin 4-monooxygenase (Photinus pyralis) (P08659 whole entry, looked up): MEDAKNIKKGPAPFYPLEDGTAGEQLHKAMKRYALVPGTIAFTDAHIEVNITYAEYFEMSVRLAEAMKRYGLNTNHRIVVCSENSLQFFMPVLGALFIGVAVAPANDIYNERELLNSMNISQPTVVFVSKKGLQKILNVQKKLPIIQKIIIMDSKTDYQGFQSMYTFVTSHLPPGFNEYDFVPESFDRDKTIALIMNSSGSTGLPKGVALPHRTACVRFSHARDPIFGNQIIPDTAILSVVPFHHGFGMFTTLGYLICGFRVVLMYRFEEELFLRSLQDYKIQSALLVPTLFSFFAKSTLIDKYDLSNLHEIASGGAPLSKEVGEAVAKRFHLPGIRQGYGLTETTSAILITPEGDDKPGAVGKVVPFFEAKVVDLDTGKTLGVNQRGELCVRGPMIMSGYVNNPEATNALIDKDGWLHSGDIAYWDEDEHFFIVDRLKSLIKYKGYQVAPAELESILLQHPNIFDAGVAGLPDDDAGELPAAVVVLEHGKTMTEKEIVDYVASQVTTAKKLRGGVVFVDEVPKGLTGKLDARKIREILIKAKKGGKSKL
Chain of Thyrotropin receptor (Homo sapiens) (P16473 whole entry, looked up): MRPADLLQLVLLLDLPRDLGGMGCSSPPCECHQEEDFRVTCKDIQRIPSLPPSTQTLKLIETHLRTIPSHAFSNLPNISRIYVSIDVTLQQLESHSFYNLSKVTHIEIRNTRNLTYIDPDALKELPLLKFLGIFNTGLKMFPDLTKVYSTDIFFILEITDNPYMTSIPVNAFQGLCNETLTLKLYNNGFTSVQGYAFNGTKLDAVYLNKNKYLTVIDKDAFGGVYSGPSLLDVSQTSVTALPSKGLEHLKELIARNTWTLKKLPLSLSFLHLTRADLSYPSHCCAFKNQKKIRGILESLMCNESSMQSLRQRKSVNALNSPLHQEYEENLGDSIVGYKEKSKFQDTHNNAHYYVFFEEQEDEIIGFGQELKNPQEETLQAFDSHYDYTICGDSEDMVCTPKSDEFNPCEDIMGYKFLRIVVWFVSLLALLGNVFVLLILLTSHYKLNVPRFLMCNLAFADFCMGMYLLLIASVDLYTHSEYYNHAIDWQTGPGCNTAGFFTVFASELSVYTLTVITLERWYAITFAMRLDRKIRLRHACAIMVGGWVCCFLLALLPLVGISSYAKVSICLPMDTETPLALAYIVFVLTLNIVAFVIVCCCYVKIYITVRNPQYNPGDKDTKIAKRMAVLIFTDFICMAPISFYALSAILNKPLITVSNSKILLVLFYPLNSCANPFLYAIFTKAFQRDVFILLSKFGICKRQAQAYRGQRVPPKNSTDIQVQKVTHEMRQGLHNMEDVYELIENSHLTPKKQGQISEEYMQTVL
Chain of Nuclear receptor subfamily 1 group I member 3 (Homo sapiens) (Q14994 whole entry, looked up): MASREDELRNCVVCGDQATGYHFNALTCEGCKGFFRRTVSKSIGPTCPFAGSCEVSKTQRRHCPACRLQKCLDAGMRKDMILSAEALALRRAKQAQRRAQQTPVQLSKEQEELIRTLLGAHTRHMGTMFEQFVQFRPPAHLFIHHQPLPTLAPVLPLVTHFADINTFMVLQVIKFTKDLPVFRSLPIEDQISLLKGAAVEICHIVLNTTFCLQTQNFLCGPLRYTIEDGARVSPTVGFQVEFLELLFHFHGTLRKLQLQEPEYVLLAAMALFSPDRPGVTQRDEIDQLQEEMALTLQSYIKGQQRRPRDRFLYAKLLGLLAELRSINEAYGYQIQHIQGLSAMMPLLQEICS

CC1(C)C(C=C(Cl)Cl)C1C(=O)OC(C#N)c1ccc(F)c(Oc2ccccc2)c1 (stereo not given)
inactive: Potency [1] | Potency [2] | Potency [3] | Potency [4] | Potency [5] | Potency [6] | Potency [7] | Potency [8] | Potency [9] | Potency [10] | Potency [11] | activity change, positive = activation [12] -26.4% | Potency [13] | Potency [14] | Potency [15] | Potency [16]

CNC(=O)/C=C(\C)OP(=O)(OC)OC
inactive: Potency [1] | Potency [2] | Potency [3] | Potency [4] | Potency [5] | Potency [6] | Potency [7] | Potency [8] | Potency [17] | Potency [9] | Potency [18] | Potency [11] | Potency [19] | activity change, positive = activation [12] -0.497% | Potency [13] | Potency [14] | Potency [20] | Potency [15]

CC(Cc1ccc(OCC(=O)O)cc1)NCC(O)c1csc(C(F)(F)F)n1 (stereo not given)
inactive: Potency [1] | Potency [2] | Potency [3] | Potency [4] | Potency [5] | Potency [6] | Potency [7] | Potency [8] | Potency [17] | Potency [9] | Potency [18] | Potency [11] | Potency [19] | activity change, positive = activation [12] 13.9% | Potency [13] | Potency [14] | Potency [20] | Potency [15]

O=c1[nH]c2cc(Cl)ccc2n1C1CCNCC1
inactive: Potency [1] | Potency [2] | Potency [3] | Potency [4] | Potency [5] | Potency [6] | Potency [7] | Potency [8] | Potency [17] | Potency [9] | Potency [10] | Potency [18] | Potency [11] | Potency [19] | activity change, positive = activation [12] 0.0547% [at 42.5 µM] | Potency [13] | Potency [14] | Potency [20] | Potency [15] | Potency [16]

CCC[CH2][Sn]([CH2]CCC)([CH2]CCC)[CH2]CCC
active: Potency [2] 15.4 µM | Potency [3] 24.3 µM | Potency [4] 9.69 µM | Potency [6] 17.2 µM | Potency [9] 11 µM | Potency [10] 8 µM | Potency [11] 14.2 µM | Potency [19] 13.7 µM | Potency [13] 6.16 µM | Potency [14] 8.71 µM | Potency [20] 49 µM | Potency [15] 4.9 µM | Potency [16] 12.3 µM
inactive: Potency [1] | Potency [5] | Potency [7] | activity change, positive = activation [12] -63.4%

Cc1c([N+](=O)[O-])c(C)c([N+](=O)[O-])c(C(C)(C)C)c1[N+](=O)[O-]
inactive: Potency [1] | Potency [2] | Potency [3] | Potency [4] | Potency [6] | Potency [7] | Potency [8] | Potency [10] | Potency [18] | Potency [19] | Potency [13] | Potency [14] | Potency [20] | Potency [15] | Potency [16]
active: Potency [5] 34.4 µM | Potency [9] 24.5 µM

Cc1cc2c3c(c1)C(c1ccccc1)=N[C@@H](NC(=O)c1ccncc1)C(=O)N3CC2
inactive: Potency [1] | Potency [2] | Potency [3] | Potency [4] | Potency [5] | Potency [6] | Potency [7] | Potency [8] | Potency [17] | Potency [9] | Potency [18] | Potency [11] | Potency [19] | Potency [13] | Potency [20] | Potency [15] | Potency [16]

O=Cc1ccccc1
inactive: Potency [1] | Potency [2] | Potency [3] | Potency [4] | Potency [5] | Potency [6] | Potency [7] | Potency [8] | Potency [17] | Potency [9] | Potency [10] | Potency [18] | Potency [11] | Potency [19] | Potency [13] | Potency [20] | Potency [15] | Potency [16]

CC(C)N(C(=O)CCl)c1ccccc1
inactive: Potency [1] | Potency [5] | Potency [8] | Potency [17] | Potency [20] | Potency [16]
active: Potency [2] 68.6 µM and 61.1 µM | Potency [3] 54.5 µM and 48.6 µM | Potency [4] 54.5 µM and 38.6 µM | Potency [6] 30.6 µM | Potency [7] 9.69 µM and 6.11 µM | Potency [19] 15.4 µM and 13.7 µM

Cc1ccccc1OP(=O)(Oc1ccccc1C)Oc1ccccc1C
active: Potency [5] 21.8 µM | Potency [11] 90.1 µM
inactive: Potency [1] | Potency [2] | Potency [3] | Potency [4] | Potency [6] | Potency [8] | Potency [17] | Potency [9] | Potency [10] | Potency [18] | Potency [19] | activity change, positive = activation [12] -4.53% | Potency [13] | Potency [20] | Potency [15] | Potency [16]

COC(=O)C(C)N(C(=O)c1ccco1)c1c(C)cccc1C (stereo not given)
inactive: Potency [1] | Potency [2] | Potency [3] | Potency [4] | Potency [6] | Potency [8] | Potency [17] | Potency [9] | Potency [10] | Potency [18] | Potency [11] | Potency [19] | Potency [13] | Potency [14] | Potency [20] | Potency [15] | Potency [16]
active: Potency [5] 15.3 µM

CC(O)C(=O)[O][Hg][c]1ccccc1 (stereo not given)
active: Potency [1] 3.99 µM | Potency [2] 4.86 µM | Potency [3] 4.86 µM | Potency [4] 4.33 µM | Potency [6] 3.06 µM | Potency [7] 4.86 µM | Potency [17] 2.43 µM | Potency [9] 1.38 µM | Potency [11] 6.35 µM | Potency [19] 3.86 µM | Potency [13] 2.45 µM | Potency [14] 0.977 µM | Potency [15] 2.75 µM | Potency [16] 0.977 µM
inactive: Potency [5] | Potency [8] | activity change, positive = activation [12] -80.9% | Potency [20]

O=c1c2ccccc2c(=O)c2c1cc(Cl)c1[nH]c3c([nH]c12)c(Cl)cc1c(=O)c2ccccc2c(=O)c13
inactive: Potency [2] | Potency [3] | Potency [4] | Potency [5] | Potency [6] | Potency [8] | Potency [17] | Potency [9] | Potency [18] | Potency [11] | Potency [19] | activity change, positive = activation [12] -7.42% | Potency [13] | Potency [14] | Potency [20] | Potency [15] | Potency [16]
active: Potency [1] 56.4 µM
